Most compounds without a hit are left out; they make up all but 1.8% or so of the library.
HTR2A ag – mouse HTR2A agonism via beta-arrestin recruitment. actives 0.66% (n = 360,000). P35363. AID 624169. CHO-K1 mHTR2A beta-arrestin complementation, luminescence; percent of 30 µM serotonin response. activation, % at 7.6 µM;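 active = activation above a run cutoff, the mean activation of all tested compounds plus 3 SD, cut at about 14% in these data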
Target sequence (P35363 whole entry, looked up): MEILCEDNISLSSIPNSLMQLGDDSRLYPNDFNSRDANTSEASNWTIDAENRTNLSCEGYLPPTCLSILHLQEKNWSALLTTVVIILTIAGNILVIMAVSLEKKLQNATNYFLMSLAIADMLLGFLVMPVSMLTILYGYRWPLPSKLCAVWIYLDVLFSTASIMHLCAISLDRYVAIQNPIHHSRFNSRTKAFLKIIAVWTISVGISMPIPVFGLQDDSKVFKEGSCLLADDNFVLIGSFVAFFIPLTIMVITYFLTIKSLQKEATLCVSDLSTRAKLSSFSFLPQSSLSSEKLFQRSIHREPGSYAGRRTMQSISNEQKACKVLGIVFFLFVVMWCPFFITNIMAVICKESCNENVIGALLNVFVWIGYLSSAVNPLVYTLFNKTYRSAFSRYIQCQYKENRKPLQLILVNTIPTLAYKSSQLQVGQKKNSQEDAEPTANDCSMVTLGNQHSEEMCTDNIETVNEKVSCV
Rtt109 Vps75 – inhibitors of Candida albicans Rtt109/Vps75 histone acetyltransferase; actives 0.16% (n = 330,000); Q5AAJ8; inhibition, % at 34.9 µM; purified Rtt109/Vps75, ThioGlo CoA-SH fluorescence, 4 h;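 active = inhibition of at least 50% in every replicate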
NOD2-RIPK2 inh – inhibitors of human NOD2-RIPK2 interaction; O43353; CHO BLA complementation NOD2-RIPK2, CCF4 ratio; inhibition, % at 4.98 µM; actives 0.38% (n = 360,000); AID 624267; in the data active = inhibition above about 21%
TLR4 MyD88 comp – blocks binding of human TLR4 to MyD88 | O00206+Q99836 | HeLa CL3-4 TLR4/MyD88 BLA complementation, FRET ratio | inhibition, % at 8.4 µM | actives 0.18% (n = 200,000); in the data active = inhibition above about 25%
TLR9-MyD88 inh – blocks human TLR9 binding to MyD88; CHO BLA complementation TLR9-MyD88, CCF4 FRET ratio; actives 0.21% (n = 340,000); Q9NR96+Q99836; inhibition, % at 4.98 µM; AID 504734;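 active = inhibition above the mean over all tested compounds plus 3 SD, cut at about 21% in these data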
LANA-H2B inh – blocks KSHV LANA binding to histone H2A/H2B; Q9QR71; AID 2629; inhibition, % (concentration not given with the values); actives 0.6% (n = 320,000); cell-free LANA-H2A/H2B peptide, fluorescence polarization; in the data active = inhibition mostly above about 10%, no sharp cut-off; inactive = mostly below about 6.7%
MOR ag counter – activates human mu opioid receptor in HTR2A counterscreen | actives 5.3% (n = 2,300) | U2OS OPRM1 beta-arrestin PathHunter, luminescence; DMSO 0%, DAMGO 9.3 µM 100% | shares compounds with HTR2A ag | activation, % at 9.3 µM;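 active = mean activation above the mean of DMSO-only wells plus 3 SD, cut at about 0.5% in these data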
HTR2A ag conf – mouse HTR2A agonism confirmed. shares compounds with HTR2A ag. CHO-K1 PathHunter beta-arrestin recruitment, luminescence; DMSO 0%, 30 µM serotonin 100%. activation, % at 7.6 µM. actives 19% (n = 2,300). AID 624381;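 active = mean activation across triplicates above the hit threshold derived in the original primary screen, cut at about 15% in these data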
A number is an active result; 0 = inactive; - = not tested or not shown.

SMILES | HTR2A ag | Rtt109 Vps75 | NOD2-RIPK2 inh | TLR4 MyD88 comp | TLR9-MyD88 inh | LANA-H2B inh | MOR ag counter | HTR2A ag conf
Cc1cccc2nc(-c3cccc(NC(=O)c4ccc(Cl)cc4)c3)cn12 | 22 | 0 | 0 | 0 | 0 | 0 | 0 | 0
O=C(CN1C(=O)NC2(CCCC2)C1=O)OCc1c(F)cccc1Cl | 17 | 0 | 0 | - | 0 | 0 | 0 | 0
CCc1ccc(NC(=O)CSc2nc3ccccc3c(=O)n2CCCN2CCC(C)CC2)cc1 | 48 | 0 | 0 | 0 | 0 | 0 | 0 | 20
C=CCn1c(CSc2ccccc2[N+](=O)[O-])n[nH]c1=S | 0 | 0 | 0 | - | 0 | 0 | - | -
COc1ccc(CNC(=O)c2cccc(S(=O)(=O)N3CCN(c4ccc(F)cc4)CC3)c2)cc1 | 0 | 0 | 0 | - | 0 | - | - | -
COc1c2c(cc3ccc(=O)oc13)CCO2 | 21 | 0 | 0 | - | 0 | 0 | 0 | 0
COc1ccccc1N1CCN(C(=O)c2cccc(NC3=NC4CS(=O)(=O)CC4S3)c2)CC1 (stereo unspecified) | 23.5 | 0 | 0 | - | 0 | 0 | 0 | 0
Cc1cccnc1C(NC(=O)C1CCN(Cc2ccc(Cl)cc2)CC1)c1ccc(F)cc1 (stereo unspecified) | 0 | - | 0 | - | - | - | - | -
COc1ccc(COC(=O)c2cccc(S(=O)(=O)N3CCN(C(C)=O)CC3)c2)cc1 | 0 | 0 | 0 | - | 0 | 0 | - | -
COc1ccc(S(=O)(=O)N2CCOCC2)cc1NC(=O)CN1C(=O)NC2(CCCCC2C)C1=O (stereo unspecified) | 0 | 0 | 0 | - | 0 | 0 | - | -
Cn1cccc1C(=O)Nc1ccc(N2CCOCC2)cc1 | 15 | 0 | 0 | - | 0 | 0 | 0 | 0
CCCCN(C=O)c1c(CC)nc2ccc(C(=O)NCc3ccc4c(c3)OCO4)cn12 | 0 | - | 0 | - | - | - | - | -
COc1ccc(-c2csc(C(C)(NC(C)=O)c3ccccc3)n2)cc1 (stereo unspecified) | 0 | - | 0 | - | - | - | - | -
CN(C)c1cccc(NC(=O)c2cccc3c(-c4ccc(F)c(F)c4)coc23)c1 | 0 | - | 0 | - | - | - | - | -
COCCNC(=S)N1CCC2CC1c1c(Cl)cccc12 (stereo unspecified) | 0 | - | 0 | - | 0 | - | - | -
CCCCCCN1C[C@@H](O)[C@H](n2cc(C3CC3)nn2)C[C@@H]1c1ccc(Cl)cc1 | 0 | - | 0 | - | 0 | - | - | -
C(=N\Nc1nc(N2CCCC2)nc(N2CCCC2)n1)/c1cccnc1 | 15 | 0 | 0 | 0 | 0 | 0 | 0 | 0
CCOC(=O)N1CCN(Cc2ccc(OCC(O)CN3CCCCC3)cc2)CC1 (stereo unspecified) | 33 | 0 | 0 | - | 0 | 0 | 0 | 71
CCn1ccnc1CN(C)Cc1cn(-c2ccc(C)cc2)nc1-c1ccc(F)cc1 | 0 | 0 | 0 | 0 | 0 | 0 | - | -
O=C(Nc1ccn(CCOC(=O)c2ccccc2)c(=O)n1)c1ccccc1 | 0 | - | 0 | - | - | - | - | -
COc1ccccc1C1C=C(c2ccc(Cl)cc2)Nc2nc(NS(C)(=O)=O)nn21 (stereo unspecified) | - | - | - | 0 | - | 0 | - | -
O=C(Nc1ccc(Br)cc1C(=O)O)c1ccc2c(c1)C(=O)N(Cc1ccccc1)C2=O | 15 | 0 | 0 | - | 0 | 0 | 0 | 0
CNCCCC1c2ccccc2C=Cc2ccccc21 | 0 | 0 | 0 | 0 | 0 | 0 | - | -
O=C(NCc1ccccc1)C(c1cc2ccccc2o1)n1c(=O)c(-c2ccccc2)nc2ccccc21 (stereo unspecified) | 0 | - | 0 | - | - | - | - | -
CCOc1ccc(CCNC(=O)C2=C(C)C(=O)OC23CCC(C)CC3)cc1 (stereo unspecified) | 16 | 0 | 0 | 0 | 0 | 0 | 0 | 0
SMILES | HTR2A ag | Rtt109 Vps75 | NOD2-RIPK2 inh | TLR4 MyD88 comp | TLR9-MyD88 inh | LANA-H2B inh | MOR ag counter | HTR2A ag conf
COc1ccc(OC)c(CCNC(=O)c2ccc(NC3=NC4CS(=O)(=O)CC4S3)cc2)c1 (stereo unspecified) | 16.9 | 0 | 0 | - | 0 | 0 | 0 | 0
COC(C(=O)NNS(=O)(=O)c1ccccc1[N+](=O)[O-])c1ccccc1 (stereo unspecified) | 18 | 0 | 0 | - | 0 | - | 0 | 0
COC(=O)[C@]12CCCCC=C1N(CCc1ccc(OC)c(OC)c1)C(=O)[C@H](CC(=O)N1CCN(C(=O)C3CC3)CC1)C2 | 0 | - | 0 | - | - | - | - | -
Cc1cccc(N2CCN(CC(O)COc3ccc4ccccc4c3)CC2)c1 (stereo unspecified) | 15 | 0 | 0 | - | 0 | - | 0 | 53
CCNC(=O)C1(C)CCN(C(=O)c2c(F)ccc(C)c2F)C1 (stereo unspecified) | 0 | - | 0 | - | - | - | - | -
Nc1c(C(=O)Nc2ccccc2)sc2nc(-c3cccnc3)ccc12 | - | - | - | - | - | 0 | - | -
COc1ccccc1N1CCN(C2CCCN(C(=O)c3cc(C4CC4)on3)C2)CC1 (stereo unspecified) | 0 | 0 | 0 | - | 0 | 0 | - | -
Cc1cnc(=O)[nH]c1SCC(=O)Nc1nccs1 | 15 | 0 | 0 | - | 0 | 0 | 0 | 0
Cc1ccc(OCC(=O)OCC(=O)NC2CCCC2)cc1C | 15 | 0 | 0 | - | 0 | 0 | 0 | 0
Cc1nn(-c2ccccc2)c(N2CCCC2)c1/C=N/NC(=O)c1cc(-c2ccccn2)nc2ccccc12 | 14.6 | 0 | 0 | 0 | 0 | 0 | 0 | 0
COc1ccccc1Cc1c(-c2ccc(C#N)cc2)nc2ccc(C)cn12 | 0 | - | 0 | - | - | - | - | -
C=CCn1c(SCC(=O)NCC2CCCO2)nc2sc(CC)cc2c1=O (stereo unspecified) | 17 | 0 | 0 | - | 0 | 0 | 0 | 0
Nc1nc2ccc(Cl)cc2cc1C(=O)NCc1ccc(Oc2ccccc2)cc1 | 0 | - | 0 | - | - | - | - | -
OC(c1ccc(Cl)c(Cl)c1)c1ncc(-c2ccccc2Cl)[nH]1 (stereo unspecified) | 0 | - | 0 | - | - | - | - | -
COc1cc2c(cc1OC)[C@@H](NC(=O)Cc1ccc(F)cc1)[C@H](OCc1ccccc1)C2 | 0 | 0 | 0 | - | 0 | - | - | -
COC(=O)c1ccc2c(=O)n(CCN3CCOCC3)c(SCC(=O)NCc3ccccc3)nc2c1 | 16 | 0 | 0 | 0 | 0 | 0 | 0 | 0
Cc1ccc(NC(=O)[C@@H]2O[C@H](CO)[C@H](O)[C@H](O)[C@H]2O)cc1C(F)(F)F | 0 | - | 0 | - | - | - | - | -
O=C(NC1CCCCC1)N1CCNCC1 | 14 | 0 | 0 | - | 0 | 0 | 0 | 0
Nc1c(Cl)ncnc1N1CCCC1 | 15 | 0 | 0 | 0 | 0 | 0 | 0 | 0
CCCn1c(SCC(=O)Nc2ccc(Cl)cc2)n[nH]c1=O | 0 | 0 | 0 | 0 | 0 | 0 | - | -
CCn1c(SCC(=O)Nc2ccc(OC)c(OC)c2)nc2c(c1=O)SCC2 | 17 | 0 | 0 | - | 0 | 0 | 0 | 0
O=C1C(Cl)=C(N2CCOCC2)C(=O)N1c1cccc(Cl)c1 | 0 | 0 | 0 | 0 | 0 | 0 | - | -
COc1ccc(NC(=O)C2CC3C=CC2C3)c([N+](=O)[O-])c1 (stereo unspecified) | 14.8 | 0 | 0 | - | 0 | - | 0 | 0

Screens from PubChem.
